The source of these data is PubChem BioAssay (EPA / NIEHS).

Holding throughout (details): mRNA level, 48 h; actives raise or lower the signal
Read-out in test [1]: Apoptosis regulator Bcl-2 (Homo sapiens) (UniProt P10415)
As to the kind of experiment: LTEA_HepaRG_BCL2: Life Technologies and Expression Analysis (LTEA) Assay for Bcl-2 gene using HepaRG (AID 2283475). The essentials:
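Each chemical was tested in duplicate on HepaRG cultures held in serum-free induction medium for 48 h, highest concentration 100 uM with half-log dilutions. Transcript levels came from multiplexed qRT-PCR, normalised to housekeeping genes; activity was scored in either direction relative to DMSO.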

Read-out in a further test: Caspase-3 (Homo sapiens) (UniProt P42574)
The test can be described thus: LTEA_HepaRG_CASP3: Life Technologies and Expression Analysis (LTEA) Assay for cysteine-aspartic acid protease (CASP3) using HepaRG (AID 2283477). In outline:
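Differentiated human HepaRG cells in serum-free induction medium were exposed 48 h to 8-point half-log concentrations from 100 uM (0.5% DMSO vehicle). CASP3 mRNA was measured by qRT-PCR, normalised to ACTB, GAPDH and POLR2A, with bidirectional fitting against DMSO.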

Read-out in test [2]: Cytochrome P450 (CYP24A1), CYP24A1 (gene 1591)
As to the kind of experiment: LTEA_HepaRG_CYP24A1: Life Technologies and Expression Analysis (LTEA) Assay for Cytochrome P450 (CYP24A1) using HepaRG (AID 2283478). The essentials:
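Differentiated HepaRG cells, pre-cultured 48 h, were exposed in duplicate for 48 h in serum-free induction medium to 8 half-log concentrations (top 100 uM, 0.5% DMSO). CYP24A1 mRNA was quantified by TaqMan qRT-PCR, normalized to ACTB/GAPDH/POLR2A, fitted bidirectionally versus DMSO.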

Read-out in test [3]: Cytochrome P450 (CYP1A2), CYP1A2 (gene 1544)
As to the kind of experiment: LTEA_HepaRG_CYP1A2: Life Technologies and Expression Analysis (LTEA) Assay for Cytochrome P450 (CYP1A2) using HepaRG (AID 2283479). In outline:
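Differentiated human HepaRG cells in serum-free induction medium were exposed in duplicate for 48 h to 8-point half-log concentrations up to 100 uM in 0.5% DMSO. CYP1A2 mRNA measured by qRT-PCR, normalized to ACTB, GAPDH, POLR2A; bidirectional fit vs DMSO.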

Read-out in test [4]: cysteine-aspartic acid protease (CASP8), CASP8 (gene 841)
As to the kind of experiment: LTEA_HepaRG_CASP8: Life Technologies and Expression Analysis (LTEA) Assay for cysteine-aspartic acid protease (CASP8) using HepaRG (AID 2283480). In outline: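 qRT-PCR readout of CASP8 mRNA, normalized to three housekeeping genes, after 48 h chemical exposure of HepaRG cells; 8-point half-log series, top 100 uM, 0.5% DMSO vehicle. Bidirectional curve fitting against DMSO baseline.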

Read-out in test [5]: Cytochrome P450 (CYP2B6), CYP2B6 (gene 1555)
As to the kind of experiment: LTEA_HepaRG_CYP2B6: Life Technologies and Expression Analysis (LTEA) Assay for Cytochrome P450 (CYP2B6) using HepaRG (AID 2283481). The essentials:
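Differentiated HepaRG cells, serum-free induction medium, exposed 48 h in duplicate to 8-point half-log concentrations from 100 uM in 0.5% DMSO. CYP2B6 mRNA by qRT-PCR, normalized to ACTB, GAPDH, POLR2A; bidirectional fit versus DMSO.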

Read-out in test [6]: Cytochrome P450 2C19 (Homo sapiens) (UniProt P33261)
As to the kind of experiment: LTEA_HepaRG_CYP2C19: Life Technologies and Expression Analysis (LTEA) Assay for CYP2C19 using HepaRG (AID 2283482). The essentials: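 Differentiated human HepaRG cells were exposed for 48 h in serum-free induction medium to 8 concentrations (top 100 uM, half-log steps, 0.5% DMSO). CYP2C19 mRNA was measured by qRT-PCR, normalized to ACTB/GAPDH/POLR2A, and fitted bidirectionally against DMSO.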

Read-out in a further test: CYP2C8 (gene 1558)
The test can be described thus: LTEA_HepaRG_CYP2C8: Life Technologies and Expression Analysis (LTEA) Assay for CYP2C8 using HepaRG (AID 2283483). In outline:
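HepaRG (human liver line), 48 h chemical exposure, 8-pt half-log series from 100 uM, 0.5% DMSO vehicle. Readout: CYP2C8 transcript by qRT-PCR, housekeeping-normalized. Bidirectional fit vs DMSO baseline.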

Read-out in another test: CYP2C9 (gene 1559)
The test can be described thus: LTEA_HepaRG_CYP2C9: Life Technologies and Expression Analysis (LTEA) Assay for CYP2C9 using HepaRG (AID 2283484). In outline: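 HepaRG, 48 h dosing, 8-pt half-log series, top 100 uM, 0.5% DMSO vehicle. Read-out: CYP2C9 transcript by TaqMan qRT-PCR, housekeeping-normalized (ACTB/GAPDH/POLR2A). Gain or loss fitted vs DMSO baseline.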

Read-out in another test: CYP2E1 (gene 1571)
The test can be described thus: LTEA_HepaRG_CYP2E1: Life Technologies and Expression Analysis (LTEA) Assay for CYP2E1 using HepaRG (AID 2283485). The essentials: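 Assay uses 48 h exposure of HepaRG hepatic cells, eight concentrations to 100 uM. Expression of CYP2E1 is quantified by TaqMan qRT-PCR with ACTB, GAPDH and POLR2A normalization; curves fitted in both directions relative to vehicle.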

Read-out in another test: CYP4A11 (gene 1579)
The test can be described thus: LTEA_HepaRG_CYP4A11: Life Technologies and Expression Analysis (LTEA) Assay for CYP4A11 using HepaRG (AID 2283486). The essentials:
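Differentiated HepaRG cells, serum-free induction medium, exposed 48 h in duplicate to 8-point half-log series from 100 uM in 0.5% DMSO. CYP4A11 mRNA measured by qRT-PCR, normalized to ACTB, GAPDH, POLR2A; bidirectional fit versus DMSO.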

Read-out in test [7]: Cytochrome P450 3A4 (Homo sapiens) (UniProt P08684)
The test can be described thus: LTEA_HepaRG_CYP3A4: Life Technologies and Expression Analysis (LTEA) Assay for CYP3A4 using HepaRG (AID 2283487). In outline: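 HepaRG, 48 h exposure, 8-pt CRC from 100 uM (half-log), 0.5% DMSO, duplicates; serum-free induction medium. Readout: CYP3A4 mRNA, qRT-PCR, ACTB/GAPDH/POLR2A normalization. Bidirectional fit vs DMSO.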

Read-out in test [8]: DNA damage-inducible transcript 3 (DDIT3), DDIT3 (gene 1649)
As to the kind of experiment: LTEA_HepaRG_DDIT3: Life Technologies and Expression Analysis (LTEA) Assay for DNA damage-inducible transcript 3 (DDIT3) using HepaRG (AID 2283488). The essentials:
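Eight-point concentration-response (100 uM highest, half-log dilutions) in HepaRG, 48 h, duplicate wells. Endpoint: qRT-PCR mRNA, normalized (ACTB, GAPDH, POLR2A), bidirectional fitting with DMSO as baseline.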

Read-out in test [9]: Pro-epidermal growth factor (Homo sapiens) (UniProt P01133)
The test can be described thus: LTEA_HepaRG_EGF: Life Technologies and Expression Analysis (LTEA) Assay for Epidermal growth factor (EGF) using HepaRG (AID 2283489). In outline:
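Differentiated human HepaRG cells, plated 48 h then switched to serum-free induction medium, were exposed for 48 h to test chemicals (8-point half-log series, top 100 uM, 0.5% DMSO). EGF mRNA was quantified by qRT-PCR, normalized to ACTB, GAPDH, POLR2A.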

Read-out in test [10]: Early growth response protein 1 (EGR1) transcription factor, EGR1 (gene 1958)
As to the kind of experiment: LTEA_HepaRG_EGR1: Life Technologies and Expression Analysis (LTEA) Assay for Early growth response protein 1 (EGR1) transcription factor using HepaRG (AID 2283490). The essentials: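 HepaRG, 48 h exposure, 8-pt half-log series from 100 uM, 0.5% DMSO vehicle; EGR1 transcript by TaqMan qRT-PCR (Fluidigm array), housekeeping-normalized; bidirectional fit relative to DMSO baseline.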

Read-out in test [11]: Ezrin (EZR), EZR (gene 7430)
As to the kind of experiment: LTEA_HepaRG_EZR: Life Technologies and Expression Analysis (LTEA) Assay for Ezrin (EZR) using HepaRG (AID 2283491). The essentials:
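Read-out is EZR transcript level by qRT-PCR, normalized to three housekeeping genes and fitted bidirectionally against the DMSO control. Human HepaRG cells received test chemicals for 48 h at eight half-log concentrations up to 100 uM in 0.5% DMSO.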

Read-out in test [12]: Cytochrome P450 3A7 (Homo sapiens) (UniProt P24462)
The test can be described thus: LTEA_HepaRG_CYP3A7: Life Technologies and Expression Analysis (LTEA) Assay for CYP3A7 using HepaRG (AID 2283492). The essentials: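 HepaRG cells plated 48 h, then dosed in serum-free induction medium for 48 h at 8 concentrations (top 100 uM, half-log steps, 0.5% DMSO). CYP3A7 mRNA by qRT-PCR, normalised to ACTB/GAPDH/POLR2A; bidirectional fit versus DMSO.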

Read-out in another test: CYP3A5 (gene 1577)
As to the kind of experiment: LTEA_HepaRG_CYP3A5: Life Technologies and Expression Analysis (LTEA) Assay for CYP3A5 using HepaRG (AID 2283493). In outline: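 Readout was CYP3A5 mRNA by qRT-PCR. HepaRG cultures were exposed for 48 h in serum-free induction medium to chemicals at up to 100 uM, and responses were fitted in both directions relative to DMSO vehicle.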

Read-out in test [13]: Fatty Acid-Binding Protein 1 (FABP1), FABP1 (gene 2168)
As to the kind of experiment: LTEA_HepaRG_FABP1: Life Technologies and Expression Analysis (LTEA) Assay for Fatty Acid-Binding Protein 1 (FABP1) using HepaRG (AID 2283494). In outline: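 qRT-PCR readout of FABP1 transcript (normalized to three housekeeping genes) after 48 h chemical exposure of HepaRG cells; eight concentrations, half-log steps, max 100 uM, 0.5% DMSO vehicle; gain or loss fitted relative to DMSO baseline.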

Read-out in test [14]: Bcl-2 (BID) gene, BID (gene 637)
As to the kind of experiment: LTEA_HepaRG_BID: Life Technologies and Expression Analysis (LTEA) Assay for Bcl-2 (BID) gene using HepaRG (AID 2283476). In outline: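 Assay used HepaRG hepatic cells treated 48 h in serum-free medium with half-log dilutions from 100 uM. Endpoint: BID mRNA, qRT-PCR, normalized to ACTB/GAPDH/POLR2A.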

The source made the active and inactive calls. How the source made its calls: active means hit-call score of the fitted dose curve at least 0.9, where 1 is the maximum; inactive means score below 0.9.

Sequence of Caspase-3 (Homo sapiens) (P42574 whole entry, looked up): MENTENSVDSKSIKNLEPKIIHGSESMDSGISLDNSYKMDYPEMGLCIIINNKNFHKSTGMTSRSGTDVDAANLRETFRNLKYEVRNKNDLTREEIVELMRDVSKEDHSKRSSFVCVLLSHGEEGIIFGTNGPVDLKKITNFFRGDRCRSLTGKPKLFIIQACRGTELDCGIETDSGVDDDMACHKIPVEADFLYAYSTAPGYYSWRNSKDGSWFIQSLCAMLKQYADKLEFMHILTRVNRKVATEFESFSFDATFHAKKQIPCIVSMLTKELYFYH
Sequence of Cytochrome P450 2C19 (Homo sapiens) (P33261 whole entry, looked up): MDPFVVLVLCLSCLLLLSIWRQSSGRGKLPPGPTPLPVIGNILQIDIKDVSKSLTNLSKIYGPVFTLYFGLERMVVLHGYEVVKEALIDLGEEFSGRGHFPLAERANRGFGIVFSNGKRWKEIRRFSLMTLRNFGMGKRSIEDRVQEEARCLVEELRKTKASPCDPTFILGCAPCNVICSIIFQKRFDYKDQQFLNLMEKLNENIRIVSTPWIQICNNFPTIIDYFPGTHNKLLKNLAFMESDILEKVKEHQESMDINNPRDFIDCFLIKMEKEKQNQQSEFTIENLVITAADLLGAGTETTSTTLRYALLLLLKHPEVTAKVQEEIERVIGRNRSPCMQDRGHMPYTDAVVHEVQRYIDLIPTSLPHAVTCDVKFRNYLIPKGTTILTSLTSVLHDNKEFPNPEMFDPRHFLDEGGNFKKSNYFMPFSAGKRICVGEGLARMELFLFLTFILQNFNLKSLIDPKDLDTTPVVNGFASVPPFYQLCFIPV
Sequence of Cytochrome P450 3A4 (Homo sapiens) (P08684 whole entry, looked up): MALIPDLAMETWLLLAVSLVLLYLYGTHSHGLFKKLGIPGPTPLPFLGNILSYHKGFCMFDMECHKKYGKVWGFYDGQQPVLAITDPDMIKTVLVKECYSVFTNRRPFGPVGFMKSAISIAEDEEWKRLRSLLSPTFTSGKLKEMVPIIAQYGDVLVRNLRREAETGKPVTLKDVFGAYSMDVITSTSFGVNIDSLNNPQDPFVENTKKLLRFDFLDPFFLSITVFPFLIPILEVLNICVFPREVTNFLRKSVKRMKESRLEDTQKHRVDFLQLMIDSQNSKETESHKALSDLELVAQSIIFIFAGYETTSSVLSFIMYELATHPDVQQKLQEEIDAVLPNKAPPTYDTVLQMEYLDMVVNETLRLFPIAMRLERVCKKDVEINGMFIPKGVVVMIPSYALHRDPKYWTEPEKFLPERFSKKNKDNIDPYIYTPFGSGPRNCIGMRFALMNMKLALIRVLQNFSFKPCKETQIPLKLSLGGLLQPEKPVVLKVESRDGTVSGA
Sequence of Apoptosis regulator Bcl-2 (Homo sapiens) (P10415 whole entry, looked up): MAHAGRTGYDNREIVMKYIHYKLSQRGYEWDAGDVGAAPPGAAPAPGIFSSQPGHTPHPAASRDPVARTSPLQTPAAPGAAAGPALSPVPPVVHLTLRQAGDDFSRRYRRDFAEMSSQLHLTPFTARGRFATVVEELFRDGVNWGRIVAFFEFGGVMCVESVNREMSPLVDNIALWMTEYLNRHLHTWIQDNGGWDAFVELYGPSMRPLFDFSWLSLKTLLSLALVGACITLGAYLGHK
Sequence of Cytochrome P450 3A7 (Homo sapiens) (P24462 whole entry, looked up): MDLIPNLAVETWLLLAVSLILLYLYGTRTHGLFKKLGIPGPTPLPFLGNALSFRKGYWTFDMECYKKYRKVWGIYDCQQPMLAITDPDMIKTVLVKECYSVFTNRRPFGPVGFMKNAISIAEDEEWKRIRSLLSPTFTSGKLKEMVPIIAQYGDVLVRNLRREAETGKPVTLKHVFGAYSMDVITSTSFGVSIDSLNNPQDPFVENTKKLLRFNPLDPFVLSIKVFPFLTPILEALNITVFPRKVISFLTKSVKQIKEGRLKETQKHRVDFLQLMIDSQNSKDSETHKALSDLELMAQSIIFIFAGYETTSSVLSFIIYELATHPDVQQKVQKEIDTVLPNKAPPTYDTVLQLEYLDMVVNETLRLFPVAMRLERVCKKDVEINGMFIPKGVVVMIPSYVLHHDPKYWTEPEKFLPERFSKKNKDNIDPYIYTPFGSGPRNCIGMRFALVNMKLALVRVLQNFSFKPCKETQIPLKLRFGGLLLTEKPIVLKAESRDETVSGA

By AC50 is commonly meant the concentration at which the activity in the assay is half-maximal. `CC(=O)NC1(c2cccc(F)c2)CCN(CC[C@@]2(c3ccc(Cl)c(Cl)c3)CN(c3ccccc3)C(=O)CO2)CC1`: the result (in test [1]; with Caspase-3 (Homo sapiens); in [2]; in test [3]; in test [4]; in [5]) was inactive. For the same compound, the compound was classed as inactive (in test [6]; in the test with CYP2C8 (gene 1558); in the test with CYP2C9 (gene 1559); in test [9]; in [13]). Further, the AC50 was 11 µM (active) with CYP2E1 (gene 1571); 13.1 µM (active) in the test with CYP4A11 (gene 1579); 3.67 µM (active) in [7]; 41.5 µM (active) in test [8]; 72.4 µM (active) in test [10]; 41.5 µM (active) in test [11]. Further, the AC50 is 4.05 µM (active) in test [12] and 75 µM (active) with CYP3A5 (gene 1577).

On to `NC(=O)N(O)[C@@H]1C=C[C@H](Oc2cccc(Oc3ccc(F)cc3)c2)C1`, for which the AC50 was 73.9 µM (active) in test [1]; 21.2 µM (active) in [3]; 34.4 µM (active) in test [5]; 76.7 µM (active) in test [6]; 27.3 µM (active) with CYP2C8 (gene 1558); 58.8 µM (active) with CYP2C9 (gene 1559). The AC50 was 32.1 µM (active) with CYP2E1 (gene 1571); 30.8 µM (active) with CYP4A11 (gene 1579); 72.1 µM (active) in test [7]; 35.1 µM (active) in test [8]; 12.7 µM (active) in [10]; 33.7 µM (active) in test [12]. In test [13], the AC50 is 74.2 µM (active). Further, the call (in test [14]; with Caspase-3 (Homo sapiens); in [2]; in [4]; in [9]; in [11]) was inactive. Besides, the compound was classed as inactive with CYP3A5 (gene 1577).

Regarding `Cc1oc(-c2ccccc2)nc1CCOc1ccc(C[C@H](Nc2ccccc2C(=O)c2ccccc2)C(=O)O)cc1`, the outcome in test [1] and in test [2] was inactive. Also, the AC50 was 75.6 µM (active) in test [14]; 32.7 µM (active) in the test with Caspase-3 (Homo sapiens); 27.2 µM (active) in test [3]; 32.1 µM (active) in test [4]; 18.5 µM (active) in [5]; 23.3 µM (active) in test [6]. For the same compound, the AC50 in the test with CYP2C8 (gene 1558) was 25.2 µM (active); with CYP2C9 (gene 1559), 22.5 µM (active); with CYP2E1 (gene 1571), 17.1 µM (active); with CYP4A11 (gene 1579), 28.1 µM (active); in test [7], 12.7 µM (active); in test [8], 14.1 µM (active). Moreover, the AC50 is 24.9 µM (active) in test [9]; 87.9 µM (active) in test [10]; 70 µM (active) in test [11]; 30.5 µM (active) in the test with CYP3A5 (gene 1577); 23.1 µM (active) in test [13].
